Screen size: about 2,400 compounds; about 750 (31%) were called active. This is one part of the list. Unmarked numbers belong to inactive results.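 The calls were made as follows: active = median signal gain over dofetilide-blocked control wells reaching their mean plus 3 SD, so readout 1 at least 0; inactive = the rest.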

Chain of Voltage-gated inwardly rectifying potassium channel KCNH2 (Homo sapiens) (Q12809 whole entry, looked up): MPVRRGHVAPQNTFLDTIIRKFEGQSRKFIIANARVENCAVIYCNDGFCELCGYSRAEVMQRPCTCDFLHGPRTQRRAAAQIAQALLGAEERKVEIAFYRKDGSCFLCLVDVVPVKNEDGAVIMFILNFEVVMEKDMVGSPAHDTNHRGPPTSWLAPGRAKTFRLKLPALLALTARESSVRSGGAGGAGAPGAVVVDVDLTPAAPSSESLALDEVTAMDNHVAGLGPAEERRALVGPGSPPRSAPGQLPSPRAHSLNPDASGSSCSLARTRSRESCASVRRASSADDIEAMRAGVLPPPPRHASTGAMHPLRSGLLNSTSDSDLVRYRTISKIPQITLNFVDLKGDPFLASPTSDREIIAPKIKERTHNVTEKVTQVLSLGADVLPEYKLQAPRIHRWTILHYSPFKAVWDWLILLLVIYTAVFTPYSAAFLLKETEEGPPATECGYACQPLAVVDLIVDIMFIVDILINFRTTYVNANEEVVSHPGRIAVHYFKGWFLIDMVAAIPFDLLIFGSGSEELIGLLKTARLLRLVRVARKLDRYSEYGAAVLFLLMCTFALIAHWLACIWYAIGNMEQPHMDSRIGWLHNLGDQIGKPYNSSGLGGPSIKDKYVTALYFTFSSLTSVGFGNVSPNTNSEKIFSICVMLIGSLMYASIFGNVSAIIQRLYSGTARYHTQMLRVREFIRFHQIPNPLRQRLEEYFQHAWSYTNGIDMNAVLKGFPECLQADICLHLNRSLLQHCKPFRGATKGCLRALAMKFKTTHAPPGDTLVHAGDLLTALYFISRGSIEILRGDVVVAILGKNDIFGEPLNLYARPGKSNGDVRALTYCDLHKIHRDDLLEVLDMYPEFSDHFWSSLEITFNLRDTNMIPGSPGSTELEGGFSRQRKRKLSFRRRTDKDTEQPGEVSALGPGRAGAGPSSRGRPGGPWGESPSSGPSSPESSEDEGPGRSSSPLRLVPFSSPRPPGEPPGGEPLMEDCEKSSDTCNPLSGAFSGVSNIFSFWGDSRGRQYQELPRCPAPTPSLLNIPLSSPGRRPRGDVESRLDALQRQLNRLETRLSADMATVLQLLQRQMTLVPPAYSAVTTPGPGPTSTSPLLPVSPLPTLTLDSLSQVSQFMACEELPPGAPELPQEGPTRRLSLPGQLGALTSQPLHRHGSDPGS

This assay addresses Voltage-gated inwardly rectifying potassium channel KCNH2 (Homo sapiens) (UniProt Q12809). Description: modulators restoring hERG flux under dofetilide – cell-based, thallium flux, duplicate retest, dofetilide IC70, confirmation (AID 1835). Conditions: hERG cell line, FluxOR thallium flux, dofetilide-blocked; at 10 µM; stronger effect = higher value. In general terms: Block of hERG is tested as a sign of cardiac risk.
Turning to `COc1ccc(C(C(=O)NC(C)(C)C)N(C(=O)CCC(=O)Nc2cc(C)on2)c2cccc(F)c2)cc1` (configuration not stated), the activity increase over dofetilide control, less the hit threshold was -6%. With `CC(NC(=O)NC1CCCCC1)c1ccc2c(c1)OCO2` (configuration not stated), the activity increase over dofetilide control, less the hit threshold is 1% (active).

In the case of `O=C(NCc1ccco1)c1ccc(OCC2CCCO2)cc1` (configuration not stated), the activity increase over dofetilide control, less the hit threshold is -22%.

For the compound `COc1ccc2[nH]c3c(=O)n(CCN4CCOCC4)cnc3c2c1`, the activity increase over dofetilide control, less the hit threshold is -14%.

With `COc1ccc(-c2cc(C(F)(F)F)nc(SCC(=O)NCc3cccs3)n2)cc1`, the activity increase over dofetilide control, less the hit threshold was -18%. Turning to `CSc1cccc(NC(=O)CN2C(=O)c3ccccc3S2(=O)=O)c1`, the activity increase over dofetilide control, less the hit threshold was -19%.

With `O=C1CC(C(=O)N2CCOCC2)C2(CCCCC2)O1` (configuration not stated), the activity increase over dofetilide control, less the hit threshold is -19%. As for `Cc1ccc(-c2nc(CSCC(=O)N3CCOCC3)c(C)o2)cc1`, the activity increase over dofetilide control, less the hit threshold is -9%. Then `Cc1ccc(C)c(NC(=O)CCN2C(=O)[C@@H]3Cc4ccccc4CN3C2=O)c1`, with -17%; and `O=C(COc1ccc(Cl)cc1Cl)NC(=S)N1CCCc2ccccc21`, with 21% (active). As to `O=C(N1CCOCC1)N1CCC(n2nnc3ccccc32)CC1`, the activity increase over dofetilide control, less the hit threshold is -8%. The same measure for `CS(=O)(=O)N(Cc1ccccc1)c1ccc(C(=O)Nc2ccc(C(N)=O)cc2)cc1`: 82% (active). With `CC(C)(C)OC(=O)NCCCC(CCCNC(=O)OC(C)(C)C)C(=O)O`, the activity increase over dofetilide control, less the hit threshold is -22%.

On to `O=C(COC(=O)C1CCC(=O)N1)Nc1ccc(Oc2ccccc2)cc1` (configuration not stated), for which the activity increase over dofetilide control, less the hit threshold was -9%. With `CCCC(=O)NC(=S)Nc1nc(-c2ccc(OC)cc2)cs1`, the activity increase over dofetilide control, less the hit threshold was -11%. On to `COc1ccc(S(=O)(=O)n2nc(C)c(S(=O)(=O)N3CCOCC3)c2C)cc1OC`, for which the activity increase over dofetilide control, less the hit threshold is -10%. `COC(=O)Cn1c(=NC(=O)c2sc3ccccc3c2Cl)sc2cc(S(N)(=O)=O)ccc21`: the activity increase over dofetilide control, less the hit threshold was -2%. As to `Cc1[nH]n(-c2cccc3ccccc23)c(=O)c1/C=N/c1sc2c(c1C#N)CCC2`, the activity increase over dofetilide control, less the hit threshold is 3% (active). Then `CCOC(=O)C1=C(c2ccccc2)NC(=O)NC1c1ccc(O)c(Cl)c1` (configuration not stated), with 5% (active); and `Cc1ccc(C(=O)n2c(-c3ccccc3)cnc2SCC(=O)Nc2ccc(C)cc2C)cc1`, with -8%; and `CSc1ccc(C2NN=C(c3ccccc3)S2)cc1` (configuration not stated), with -11%. The same measure for `CCc1nnc(NC(=O)COc2ccc([N+](=O)[O-])cc2)s1`: -11%; for `Cc1ccc2c(Cl)cc(Cl)c(OCC(=O)NC3CCS(=O)(=O)C3)c2n1` (configuration not stated): -15%; for `O=C(N/N=C/c1cc([N+](=O)[O-])ccc1O)c1ccc(COc2ccc3c(c2)CCC3)o1`: -10%. As to `CCC(C)n1c(=S)[nH]c2ccccc2c1=O` (configuration not stated), the activity increase over dofetilide control, less the hit threshold was 14% (active). The same measure for `C=CCSc1nc2sc3c(c2c(=O)n1CC)CCc1ccccc1-3`: -4%; for `S=c1[nH]cc(Cc2ccccc2)s1`: -5%; for `CN1CCN(c2ccc(NC(=O)c3ccc(Br)o3)cc2)CC1`: -2%.

Consider `COC(=O)c1ccnc(/C=N/O)c1`, for which the activity increase over dofetilide control, less the hit threshold was -13%. The same measure for `CCn1c2ccccc2c2cc(NC(=O)COc3ccccc3)ccc21`: -20%; for `Cc1ccccc1NC(=O)CN1C(=O)S/C(=C\c2ccc(-c3cccc(C(=O)O)c3C)o2)C1=O`: 19% (active). `C=CCn1c(=S)[nH]c2sc3c(c2c1=O)CCCC3`: the activity increase over dofetilide control, less the hit threshold was 30% (active). The same measure for `CC(C)c1ccc(CNc2nc3nc4c(c(=O)n3[nH]2)CCC4)cc1`: -6%; for `CCCCNC(=S)NNC(=O)c1ccc2c(c1)OCO2`: -13%; for `CC(C)=CC(=O)OCC(=O)Nc1ccc(SC(F)F)cc1`: -16%.

As for `O=C(COc1ccccc1)Nc1ccc(F)cc1`, the activity increase over dofetilide control, less the hit threshold is -27%. Then `O=C(NC(=S)Nc1ccccc1)c1ccc(Br)o1`, with 5% (active). Turning to `CSc1nc(-c2ccccc2)[nH]c(=S)c1C(C)=O`, the activity increase over dofetilide control, less the hit threshold was 61% (active). Then `CCc1cccc(C)c1NC(=O)C1=C(C(=O)O)CCCC1`, with -14%; and `O=C(Nc1ccccc1)OCCCCCOC(=O)Nc1ccccc1`, with -11%; and `CCOc1cc(N2CCOCC2)c(OCC)cc1NC(=O)Cn1nc(C)c([N+](=O)[O-])c1C`, with 16% (active). The same measure for `c1ccc(Oc2cccc(OCCn3cncn3)c2)cc1`: -4%; for `COC(=O)c1ccc(Cn2cnc3c(cnn3-c3ccc(Cl)cc3)c2=O)o1`: -2%; for `Nc1nc2c(s1)CCc1c-2cnn1-c1ccccc1`: -46%.

With `Cc1cccc(OCC(=O)NC2CCCc3ccccc32)c1C` (configuration not stated), the activity increase over dofetilide control, less the hit threshold is -11%. Turning to `CC(C)Oc1c(Cl)cc(CNC(C)(C)CO)cc1Cl`, the activity increase over dofetilide control, less the hit threshold is 1% (active). On to `O=c1c2ccccc2nc(-c2ccccc2)n1O`, for which the activity increase over dofetilide control, less the hit threshold was -7%. For `COc1ccc(OC)c(NC(=O)C(=O)NNC(=O)C23CC4CC(CC(C4)C2)C3)c1`, the activity increase over dofetilide control, less the hit threshold was 83% (active).

As to `CCN(CC)c1ccc(NC(=S)NC(=O)c2ccco2)cc1`, the activity increase over dofetilide control, less the hit threshold is 48% (active). Then `COc1ccc(COC(=O)C2CCN(S(=O)(=O)c3cccs3)CC2)cc1`, with -27%; and `CCOC(=O)c1cnc(-n2nc(C)cc2C)nc1NNc1nc(-c2ccccc2)cc(-c2ccccc2)n1`, with -12%.

On to `CCCCOc1ccc(-c2c(C#N)c(N)[nH]c(=S)c2C#N)cc1`, for which the activity increase over dofetilide control, less the hit threshold is 38% (active).
